Screening data from PubChem.
Compounds with a hit are over-represented: about 21% of the library has one in this group of screens.
HCV inh = blocks hepatitis C virus | Huh7.5.1 HCVcc-Cre infection, luciferase reporter, 44 h | Potency, µM (doses to about 41.8 µM), for the others: at the highest dose activity change, negative = inhibition, actives largely listed as inhibitors | hit rate 3.4% among 340,000; note: potency is the fitted concentration of half-maximal effect; % is set by controls: 0 for no effect and ±100 for the full control effect
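A cell-based infection assay in which seeded cells (1,000 per well) receive test compound after 4 h, are inoculated with HCVcc-Cre at approximately 0.5 moi, and are incubated 44 h before luminescence detection.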
Pf growth 96h = P. falciparum growth inhibition at 96 hours. Potency, µM (highest dose often 28.7 µM), without a hit: at the top dose activity change, negative = inhibition, hits mostly inhibitors. AID 504834. P. falciparum luciferase reporter growth, 96 h. hit rate 6.9% among 320,000; note: potency is the fitted concentration of half-maximal effect; % is set by controls: 0 for no effect and ±100 for the full control effect
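Erythrocytes infected with luciferase-expressing P. falciparum were dispensed at 2% hematocrit and 0.05% parasitemia (final), then incubated with compounds 96 hours at 37 C in 5% CO2. Luminescence after detection reagent addition reported growth.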
Pf growth 48h = P. falciparum growth inhibition at 48 hours (one generation) | AID 504832 | Potency, µM (highest dose often 28.7 µM), inactives show at the highest dose activity change, negative = inhibition, hits mostly inhibitors | hit rate 5.9% among 310,000 | P. falciparum luciferase growth in erythrocytes, 48 h; note: potency is the fitted concentration of half-maximal effect; % is set by controls: 0 for no effect and ±100 for the full control effect
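Luciferase-expressing P. falciparum in infected erythrocytes (2% hematocrit, 0.1% parasitemia final) in RPMI 1640/0.5% Albumax were exposed to compound for 48 hours at 37 C, 5% CO2; growth read as luminescence.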
HCMV antiviral = inhibitors of human cytomegalovirus | HFF cells, HCMV-luciferase reporter, 72 h; active compounds read low | activity change, negative = inhibition, % at 57.5 µM | hit rate 4.5% among 410,000 | AID 1259415; in the data active = activity change below about -60%; inconclusive = no clear call, values can overlap the other calls; inactive = above about -39%; note: % is set by controls: 0 for no effect and ±100 for the full control effect
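Cell-based, HFFs, 1000 cells/well, 16 h 37C; cpds in DMSO + HCMV-luc, MOI 1 PFU/cell; 72 h 37C; OneGlo luminescence after 5 min RT; norm. to buffer vs Salinomycin 10uM.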
Cycloheximide cs = counter-screen hit for Shiga toxin inhibitors, cycloheximide; cell reporter, cycloheximide protein synthesis inhibition counterscreen; max response, %; hit rate 12% among 300,000; AID 2314; in the data active = max response mostly above about 13%, no sharp cut-off; inactive = mostly below about 14%; note: read at 38.3 µM for the half of the compounds with a filed dose; 0% is about no effect
Shiga inhibitor = blocks Shiga toxin action in Vero cells; Vero cells, Shiga toxin protein synthesis inhibition reporter; inhibition, % at 38.7 µM; hit rate 9.2% among 290,000; AID 2315; in the data active = inhibition mostly above about 28%, no sharp cut-off; inactive = mostly below about 43%; note: 0% is about no effect
Active calls of the source: *; i = inactive; ? = inconclusive; . = no result shown; [ ] = another dose, or the depositor's remark. Unless noted, calls come from the whole dose curve; as a rule, active = well fitted inhibition curve with a large enough effect; inconclusive = small, poorly fitted or top-dose-only effect, or another doubt; inactive = no such curve, though single readings can be large or run the other way.

SMILES	HCV inh	Pf growth 96h	Pf growth 48h	HCMV antiviral	Cycloheximide cs	Shiga inhibitor
C=CCOc1ccc(C2C(C#N)=C(N)N(Nc3ccccc3)C3=C2C(=O)CCC3)cc1OC (stereo not drawn)	?	4.7µM*	8.3µM*	-7	-3	-13
CN(c1ccccc1)S(=O)(=O)c1cccc(NC(=O)C2CCCO2)c1 (stereo not drawn)	5%	.	.	-62*	.	.
COc1cccc(-c2c(C(=O)N/N=C/c3ccc(C)s3)nnn2-c2nonc2N)c1	12%	4.1µM*	10µM*	-10	-4	-8
Cc1cc(CNC(=S)Nc2ccc(Br)cc2Cl)nn1C	-21%	-4%	15%	-16	8	7
COc1cc(C(=O)Nc2cc(-c3nc4cc(C)ccc4o3)ccc2C)cc(OC)c1OC	1%	10%	38%	8	9	15
O=S(=O)(Cc1cc(-c2ccccc2)no1)c1ccccc1	10%	72%	55%	3	34*	65*
O=C(Nc1ccc(Cc2ccncc2)cc1)C1CCC(N2C(=O)C3CC=CCC3C2=O)CC1 (stereo not drawn)	?	.	?	?	1	-17
COc1cc(NC(=O)c2sc3nc4n(c(=O)c3c2C)CCCCC4)cc(OC)c1OC	.	.	.	6	.	.
CC(C)CN(CCCNC(=O)Cn1ncc2c3ccccc3n(C)c2c1=O)CC(C)C	.	.	.	22	.	.
Cc1cc(O)c(NC(=O)c2ccc(Br)o2)cc1C	-8%	118%	12µM*	92	46*	66*
O=C(NCc1ccc(CNC(=O)c2ccco2)cc1)c1ccco1	10%	12µM*	-3%	-9	5	-13
O=S(=O)(c1ccc(OCC(O)CN2CCN(c3ccccc3)CC2)cc1)N1CCOCC1 (stereo not drawn)	-19%	6%[5.75 µM]	-14%	-32	-3	-3
C[C@H](O)[C@@H]1C(=O)N2CCc3ccc(-c4ccccc4)cc3[C@@H]2C[C@@H]1N(C)C(=O)c1ccc(C#N)cc1	-5%	.	.	-15	.	.
Cc1nn(-c2ccccc2)c2c1C(c1cccs1)C(C#N)=C(N)O2 (stereo not drawn)	22%	?	.	.	9	-3
CC(C)OCCCN(Cc1ccco1)C(=O)c1cc2c(s1)-c1ccccc1OC2	.	.	.	-28	.	.
CC(=O)Nc1ccc(/C=N/N2C(C)CCCC2C)cc1 (stereo not drawn)	5%	2%	59%	70	16*	22
COc1ccccc1N1CCN(C(=O)CSc2ccccc2)CC1	6%	51%	.	114	27*	65*
COc1ccc2nc(NC(=O)c3ccc([N+](=O)[O-])o3)sc2c1	?	276%	?	-27	34*	55*
CCOc1ccc(NC(=O)c2ccc3c(c2)nnn3C2CCCC2)cc1	.	.	.	-10	.	.
CC(C)CNc1nnnc2c1sc1nc(N3CCOCC3)c3c(c12)CC(C)(C)SC3	10µM*	?	?	?	-2	-19
N#Cc1cnc2cc(-c3ccccc3)nn2c1N	3%	21%	49%	10	18*	29
CCc1ccc(NC(=O)C(CC)n2c(=O)c(C(F)(F)F)nc3ccccc32)cc1 (stereo not drawn)	.	.	.	0	.	.
O=C(O)c1cc(=O)c2ccccc2[nH]1	20%	4%	13%	61	.	.
O=c1cc(C(F)(F)F)[nH]c2c(OC(F)(F)F)cccc12	11%	?	3%	-95*	12	2
COc1ccc(-c2c3c(nc4sc(C(=O)Nc5ccccc5)c(N)c24)CCC3)cc1	-7%	.	.	37	.	.
SMILES	HCV inh	Pf growth 96h	Pf growth 48h	HCMV antiviral	Cycloheximide cs	Shiga inhibitor
Cc1ccc(NNC(=O)c2ccc(Cl)cc2)nn1	3%	34%	-4%	3	1	-13
Cc1cc(N/N=C/c2ccc(O)cc2O)c2ccccc2n1	?	-23%	?	-21	5	22
CC(=O)Oc1ccccc1-c1nc(/C=C/c2ccccc2)no1	?	-3%	134%	78	47*	63*
CCOc1ccc(NC2c3ccccc3C(=O)N2Cc2ccc3c(c2)OCO3)cc1 (stereo not drawn)	?	191%	.	51	-5	-8
NS(=O)(=O)c1ccc(NC(=O)c2ccc(-c3ccccc3)cc2)cc1	10%	?	-3%	?	-2	-9
Cn1ccnc1SCCNC(=O)CCc1nnc(CCc2ccccc2)o1	1%	10µM*	13%	?	8	28
